# For some assays here: Results with a measured potency or affinity are listed apart.
# Tests used:
# Set-up in all cases: scale not given: direction of the effect not stated beside the values
# [1] = target: Protein translocase subunit SecA (Escherichia coli (strain K12)) (UniProt P10408); experiment: Assay to Identify E. coli SecA ATPase Inhibitors; format: functional; conditions: 30 µM
# [2] = target: T1, Ubiquitin-activating enzyme e1, putative (Leishmania donovani (strain BPK282A1)) (UniProt E9BSI1); experiment: Leishmania donovani Ubiquitin Activating Enzyme (LdE1); format: functional; conditions: 30 µM
# T1 sequence (whole entry): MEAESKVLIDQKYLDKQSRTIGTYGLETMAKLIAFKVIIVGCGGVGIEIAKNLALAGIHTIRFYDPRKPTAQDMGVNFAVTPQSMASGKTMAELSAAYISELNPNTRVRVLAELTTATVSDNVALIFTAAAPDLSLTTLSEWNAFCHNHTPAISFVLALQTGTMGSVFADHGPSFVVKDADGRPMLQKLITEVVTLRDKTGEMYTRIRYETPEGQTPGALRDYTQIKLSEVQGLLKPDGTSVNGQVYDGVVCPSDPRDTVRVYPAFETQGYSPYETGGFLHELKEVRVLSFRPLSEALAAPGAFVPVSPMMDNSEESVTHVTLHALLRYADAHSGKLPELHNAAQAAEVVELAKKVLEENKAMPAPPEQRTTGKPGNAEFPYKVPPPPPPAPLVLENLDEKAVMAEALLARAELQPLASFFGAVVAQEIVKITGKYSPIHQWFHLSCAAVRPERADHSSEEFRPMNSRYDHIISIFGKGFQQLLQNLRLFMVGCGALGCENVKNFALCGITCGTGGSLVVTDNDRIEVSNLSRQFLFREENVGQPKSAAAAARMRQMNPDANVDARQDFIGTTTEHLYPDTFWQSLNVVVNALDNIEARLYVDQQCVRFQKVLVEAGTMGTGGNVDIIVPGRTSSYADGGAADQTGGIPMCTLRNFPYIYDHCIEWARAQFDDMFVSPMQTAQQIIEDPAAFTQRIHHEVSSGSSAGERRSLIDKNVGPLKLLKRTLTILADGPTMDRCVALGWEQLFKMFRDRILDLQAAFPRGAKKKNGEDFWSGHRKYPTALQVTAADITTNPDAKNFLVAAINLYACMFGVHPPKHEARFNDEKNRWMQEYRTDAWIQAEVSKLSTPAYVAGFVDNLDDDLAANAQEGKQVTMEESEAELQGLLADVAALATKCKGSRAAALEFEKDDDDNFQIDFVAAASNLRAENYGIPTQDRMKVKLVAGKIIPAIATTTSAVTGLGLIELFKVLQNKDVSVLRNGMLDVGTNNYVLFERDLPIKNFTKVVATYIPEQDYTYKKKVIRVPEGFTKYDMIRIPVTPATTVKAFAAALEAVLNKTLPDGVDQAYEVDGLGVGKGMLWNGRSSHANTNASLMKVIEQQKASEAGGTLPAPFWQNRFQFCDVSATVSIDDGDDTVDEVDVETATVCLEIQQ
# [3] = target: AMP-activated protein kinase, AMPK (Homo sapiens) (UniProt P54646+O43741+P54619+Q9UGJ0+Q9Y478+Q13131+Q9UGI9); experiment: AMP-dependent Kinase enzyme assay. An in vitro enzyme assay that detects ADP turnover that is directly proportional to AMPK activity. This uses naive AMPK that is activated during the assay with MK-8722; format: functional; conditions: 30 µM
# [4] = target: Sialic acid-binding Ig-like lectin 9 (Homo sapiens) (UniProt Q9Y336); experiment: Hs-Siglec9 ALPHAscreen SOP 20170721; conditions: 10 µM
# Trypanosoma cruzi = experiment: Trypanosoma cruzi phosphomannomutase and mannose-1-phosphate guanylyltransferase assay; format: functional; conditions: 10 µM
# [5] = target: T2, Arginase-2, mitochondrial (Homo sapiens) (UniProt P78540); experiment: in vitro enzyme assay to detect the production of urea directly proportional to the activity of Arginase II; format: functional; conditions: 33.3 µM; note: in the data most compounds retested in dose-response had high values
# T2 sequence (whole entry): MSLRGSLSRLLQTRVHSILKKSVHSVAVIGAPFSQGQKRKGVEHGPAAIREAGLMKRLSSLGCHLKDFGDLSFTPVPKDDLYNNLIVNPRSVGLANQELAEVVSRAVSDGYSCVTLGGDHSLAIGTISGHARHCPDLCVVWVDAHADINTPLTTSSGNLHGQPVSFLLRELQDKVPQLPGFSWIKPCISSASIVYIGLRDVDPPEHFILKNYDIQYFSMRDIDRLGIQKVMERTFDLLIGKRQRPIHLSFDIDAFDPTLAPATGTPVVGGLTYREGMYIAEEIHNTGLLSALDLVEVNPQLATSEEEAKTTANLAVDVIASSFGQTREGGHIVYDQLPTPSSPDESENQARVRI
# [6] = target: T3, Proteasome subunit beta (Trypanosoma cruzi) (UniProt O96673); experiment: Trypanosoma cruzi proteasome chymotrypsin-like activity (TcProtChymo) assay.; note: in the data most compounds retested in dose-response had high values; format: functional; conditions: 9.37 µM
# T3 sequence (whole entry): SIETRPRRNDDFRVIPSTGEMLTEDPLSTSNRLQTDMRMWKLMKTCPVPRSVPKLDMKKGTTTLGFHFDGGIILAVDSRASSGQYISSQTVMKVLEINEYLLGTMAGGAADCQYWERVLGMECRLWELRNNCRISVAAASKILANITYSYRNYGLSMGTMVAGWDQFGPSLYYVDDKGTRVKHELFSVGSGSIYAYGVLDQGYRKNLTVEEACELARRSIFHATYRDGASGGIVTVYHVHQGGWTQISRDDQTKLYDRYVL
# Homo sapiens = organism: Homo sapiens; experiment: To identify inhibition of the IFN signalling (Jak-Stat) pathway via expression of an eGFP reporter gene under the control of an IFN-stimulated response element (ISRE) containing MxA promoter.; format: functional; conditions: 30 µM
# [7] = target: T4, Tyrosyl-tRNA synthetase, putative (Trypanosoma cruzi (strain CL Brener)) (UniProt Q4DSP6); experiment: Trypanosoma cruzi tyrosyl tRNA synthetase (TcYRS) _High Tyrosine SOP; format: functional; conditions: 30 µM; note: in the data most compounds retested in dose-response had high values
# T4 sequence (whole entry): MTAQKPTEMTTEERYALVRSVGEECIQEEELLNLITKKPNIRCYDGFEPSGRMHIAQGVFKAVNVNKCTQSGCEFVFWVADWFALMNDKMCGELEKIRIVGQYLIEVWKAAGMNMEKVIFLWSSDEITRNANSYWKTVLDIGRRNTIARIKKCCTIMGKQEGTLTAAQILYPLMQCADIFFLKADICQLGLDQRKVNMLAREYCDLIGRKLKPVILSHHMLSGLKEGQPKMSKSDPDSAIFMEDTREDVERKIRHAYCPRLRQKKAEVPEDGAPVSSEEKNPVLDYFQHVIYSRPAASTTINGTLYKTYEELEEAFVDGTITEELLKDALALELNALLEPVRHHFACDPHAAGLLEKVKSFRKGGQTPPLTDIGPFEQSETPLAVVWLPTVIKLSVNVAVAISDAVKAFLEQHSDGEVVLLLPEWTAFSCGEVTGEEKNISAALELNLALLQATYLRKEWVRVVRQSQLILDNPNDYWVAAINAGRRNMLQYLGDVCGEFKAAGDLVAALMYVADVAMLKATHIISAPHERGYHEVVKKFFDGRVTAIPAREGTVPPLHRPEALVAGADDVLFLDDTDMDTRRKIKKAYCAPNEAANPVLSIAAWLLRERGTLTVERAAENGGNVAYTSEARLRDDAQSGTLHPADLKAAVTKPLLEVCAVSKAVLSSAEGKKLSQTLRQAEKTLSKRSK
# [8] = target: T4, Tyrosyl-tRNA synthetase, putative (Trypanosoma cruzi (strain CL Brener)); experiment: Trypanosoma cruzi tyrosyl tRNA synthetase (TcYRS) SOP; format: functional; conditions: 30 µM
# [9] = target: Chromo domain-containing protein 1 (Saccharomyces cerevisiae (strain ATCC 204508 / S288c) (Baker's yeast)) (UniProt P32657); experiment: ScCHD-1 Enzyme Inhibition Assay; format: functional; conditions: 30 µM; note: in the data most compounds retested in dose-response had high values
# Chromo domain-containing protein 1 (Saccharomyces cerevisiae (strain ATCC 204508 / S288c) (Baker's yeast)), sequence (P32657 whole entry, the tested form may be a part): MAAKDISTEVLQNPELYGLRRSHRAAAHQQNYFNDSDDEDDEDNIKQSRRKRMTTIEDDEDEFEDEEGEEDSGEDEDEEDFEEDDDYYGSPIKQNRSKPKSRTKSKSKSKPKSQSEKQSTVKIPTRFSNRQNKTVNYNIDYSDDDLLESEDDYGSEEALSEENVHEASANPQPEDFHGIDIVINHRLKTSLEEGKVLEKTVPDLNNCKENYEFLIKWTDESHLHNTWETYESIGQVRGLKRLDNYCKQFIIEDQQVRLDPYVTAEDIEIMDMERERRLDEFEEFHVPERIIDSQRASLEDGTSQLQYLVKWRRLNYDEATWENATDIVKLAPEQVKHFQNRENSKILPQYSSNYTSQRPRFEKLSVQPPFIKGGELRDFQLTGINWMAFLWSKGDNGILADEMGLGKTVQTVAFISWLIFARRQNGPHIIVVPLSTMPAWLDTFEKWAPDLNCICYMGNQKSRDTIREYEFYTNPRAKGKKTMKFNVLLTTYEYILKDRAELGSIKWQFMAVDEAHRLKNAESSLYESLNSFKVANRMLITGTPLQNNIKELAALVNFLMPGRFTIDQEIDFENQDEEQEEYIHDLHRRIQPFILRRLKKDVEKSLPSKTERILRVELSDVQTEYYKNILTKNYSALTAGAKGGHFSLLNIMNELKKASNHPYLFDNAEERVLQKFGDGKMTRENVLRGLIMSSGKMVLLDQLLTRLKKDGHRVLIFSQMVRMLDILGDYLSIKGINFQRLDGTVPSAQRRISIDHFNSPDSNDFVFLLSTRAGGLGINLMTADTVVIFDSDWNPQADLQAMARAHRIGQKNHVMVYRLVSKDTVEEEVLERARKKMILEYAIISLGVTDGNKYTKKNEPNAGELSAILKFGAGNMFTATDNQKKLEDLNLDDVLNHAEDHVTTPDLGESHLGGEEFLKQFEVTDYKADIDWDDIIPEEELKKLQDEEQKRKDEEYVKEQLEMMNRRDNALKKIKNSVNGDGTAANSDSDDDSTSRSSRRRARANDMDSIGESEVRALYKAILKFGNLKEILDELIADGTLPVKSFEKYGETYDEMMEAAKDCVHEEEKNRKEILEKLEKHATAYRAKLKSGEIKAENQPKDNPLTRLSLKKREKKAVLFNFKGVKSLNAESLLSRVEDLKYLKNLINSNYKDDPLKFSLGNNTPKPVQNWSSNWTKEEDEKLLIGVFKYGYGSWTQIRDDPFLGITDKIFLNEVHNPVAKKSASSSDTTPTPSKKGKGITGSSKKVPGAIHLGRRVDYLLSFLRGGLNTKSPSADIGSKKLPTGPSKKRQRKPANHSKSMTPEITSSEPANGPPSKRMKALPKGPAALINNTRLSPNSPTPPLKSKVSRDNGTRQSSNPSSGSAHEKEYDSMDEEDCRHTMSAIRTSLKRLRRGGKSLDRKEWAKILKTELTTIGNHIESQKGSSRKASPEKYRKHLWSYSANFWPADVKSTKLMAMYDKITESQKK
# Protein translocase subunit SecA (Escherichia coli (strain K12)), sequence (P10408 whole entry): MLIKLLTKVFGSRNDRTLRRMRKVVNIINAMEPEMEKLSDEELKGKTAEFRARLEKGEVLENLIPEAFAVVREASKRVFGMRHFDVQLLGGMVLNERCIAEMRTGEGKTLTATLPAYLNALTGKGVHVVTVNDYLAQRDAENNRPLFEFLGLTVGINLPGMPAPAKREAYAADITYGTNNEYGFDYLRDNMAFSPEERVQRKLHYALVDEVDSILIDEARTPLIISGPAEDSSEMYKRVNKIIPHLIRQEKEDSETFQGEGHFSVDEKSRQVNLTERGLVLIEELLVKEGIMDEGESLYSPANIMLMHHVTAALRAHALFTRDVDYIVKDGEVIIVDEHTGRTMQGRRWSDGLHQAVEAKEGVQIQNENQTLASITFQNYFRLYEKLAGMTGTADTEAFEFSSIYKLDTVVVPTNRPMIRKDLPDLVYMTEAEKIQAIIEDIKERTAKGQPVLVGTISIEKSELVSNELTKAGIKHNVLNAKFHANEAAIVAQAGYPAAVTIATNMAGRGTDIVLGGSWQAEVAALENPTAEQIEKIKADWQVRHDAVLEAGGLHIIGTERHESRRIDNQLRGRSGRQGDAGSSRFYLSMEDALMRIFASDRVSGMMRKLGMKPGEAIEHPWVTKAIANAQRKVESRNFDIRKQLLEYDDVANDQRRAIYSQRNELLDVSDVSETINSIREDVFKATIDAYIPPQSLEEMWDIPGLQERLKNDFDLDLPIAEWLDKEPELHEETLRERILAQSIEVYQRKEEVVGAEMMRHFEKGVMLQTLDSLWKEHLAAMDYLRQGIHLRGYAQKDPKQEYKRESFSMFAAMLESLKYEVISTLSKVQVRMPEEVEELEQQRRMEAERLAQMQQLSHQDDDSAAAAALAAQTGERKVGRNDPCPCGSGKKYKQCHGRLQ
# Sialic acid-binding Ig-like lectin 9 (Homo sapiens), sequence (Q9Y336 whole entry): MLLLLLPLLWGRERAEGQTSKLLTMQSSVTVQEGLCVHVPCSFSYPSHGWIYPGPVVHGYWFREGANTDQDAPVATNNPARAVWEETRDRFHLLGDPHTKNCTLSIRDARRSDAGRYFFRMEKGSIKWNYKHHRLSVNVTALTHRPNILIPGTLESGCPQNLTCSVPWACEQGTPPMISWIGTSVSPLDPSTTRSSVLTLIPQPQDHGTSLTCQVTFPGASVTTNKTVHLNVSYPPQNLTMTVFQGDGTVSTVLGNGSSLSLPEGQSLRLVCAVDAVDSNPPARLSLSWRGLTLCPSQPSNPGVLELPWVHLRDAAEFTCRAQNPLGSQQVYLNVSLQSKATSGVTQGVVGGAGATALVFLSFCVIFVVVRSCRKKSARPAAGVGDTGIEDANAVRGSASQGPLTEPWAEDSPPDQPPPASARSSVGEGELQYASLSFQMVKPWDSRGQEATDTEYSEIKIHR
SMILES,Percent Effect [1] [%],Percent Effect [2] [%],Percent Effect [3] [%],Percent Effect [4] [%],Percent Effect (Trypanosoma cruzi) [%],Percent Effect [5] [%],Percent Effect [6] [%],Percent Effect (Homo sapiens) [%],Percent Effect [7] [%],Percent Effect [8] [%],Percent Effect [9] [%]
Cn1cccc1C(=O)N1CC[C@H]2C[C@@H](c3ccncn3)O[C@@H]2C1,-5.79,13.5,3.37,-2.88,-0.684,6.69,14.6,2.31,4.32,5.13,-0.0971
O=C(c1ccncc1F)N1CCN(CC2CC2)c2ncccc2C1,-8.25,-1.33,4.65,-2.72,-9.63,-14.6,10.2,-11,-6.35,-10.3,-9.4
CN(C)c1ccc(CCNC(=O)C2CCC(=O)N(C3CCCC3)C2)cc1 (configuration not stated),-4.96,8,1.17,1.11,-2.04,1.56,13.1,1.03,2.73,11.1,-5.65
CCc1n[nH]c(C2CN(C(=O)c3csnn3)CCO2)n1 (configuration not stated),-7.28,10.4,0.934,4.09,7.15,-5.26,6.06,3.52,2.86,11.8,-11.6
CCc1ccccc1-n1cc(O)c(C(=O)N2CCCCC2)n1,-2.01,-29.7,5.9,-1.13,-4.36,0.185,4.85,20.6,-23.8,-45.1,2
O=C(Nc1cn[nH]c1)c1ccc(O)nc1,-0.619,13.2,4.46,12.7,2.82,-0.766,5.68,1.45,8.33,21.9,-8.54
COc1ccc(CCN2CCC(N3CCN(C)C3=O)CC2)cc1,-6.17,13,0.0857,0.317,-1.87,-4.98,8.45,4.3,4.85,12.2,-7.97
CCc1ccc(CN2CC[C@H]3C[C@H](c4nnc(C)[nH]4)O[C@@H]3C2)o1,-2,0,-2.87,34.9,9.52,-6.79,17.2,9.84,0,-1.24,-3.68
C[C@@H]1CN(C(=O)NC2CC2)C[C@]12CCN(c1ccsc1)C2=O,-4.11,5.33,8.07,0.822,-4.13,2.1,2.56,8.5,4.25,11.5,-3.74
CC(C)(O)CN1CCN(C(=O)c2sccc2C2CC2)CC1,-3.28,6.33,9.46,2.31,-2.56,4.09,4.97,1.7,3.12,2.53,-6.63
CCOc1ccc(-n2nnc(C(=O)O)c2-c2ccncc2)cc1,-0.35,13.2,1.31,-8.67,0.292,1.18,9.11,23.3,2.13,18.2,-5.18
O=C(NCc1cccs1)[C@H]1CC[C@@H]2[C@@H](CCN2c2ncccn2)O1,-2.42,5.41,-0.805,-3.31,6.45,-0.833,18.9,18.7,8.91,18.3,-3.92
COc1cc(CCC(C)O)c(OC)c2c1OCO2 (configuration not stated),-5.08,-1.33,-4.24,-3.72,-4.13,-6.51,11.5,-0.862,-1.06,0,-6.82
CCc1nc(C(=O)N2CCN(C)CC2C)nn1-c1ccccc1Cl (configuration not stated),-3.02,15.8,15.7,-9.77,-7.19,0.36,8.04,12.9,5.42,11.1,-9.77
CC(=O)c1cn(CCC(=O)NCCC(=O)O)c2ccccc12,0.0873,9.33,1.48,3.5,-3.14,-6.16,15.5,0.418,9.52,17.9,-3.67
Cc1cc(C)n(C2CN(CC(=O)NC3CCOCC3)C2)n1,-6.74,6.33,6.98,1.96,-1.33,-1.94,9.26,10.4,8.33,15.2,-15
COc1cccn(CC(=O)N(C)CCOc2cc(C)cc(C)c2)c1=O,-5.42,8.22,-63.8,11.9,2.98,-12.8,15.2,-0.398,-2.08,3.7,-0.823
CCS(=O)(=O)N1CCC(c2cc3n(n2)[C@@H](C(F)(F)F)C[C@@H](C)N3)CC1,-3.21,9.46,-29.7,-2.76,-4.15,2.09,4.37,11.3,-1.07,6.49,-7.22
Cc1noc(C)c1CN1C(=O)[C@H]2CC[C@@H]1CN(Cc1cccnc1N)C2,0.397,1.39,15.3,-8.6,-8.46,3.53,23,31.8,0,-5.13,3.37
c1ccc(-c2cc(CN3CCC(c4ccn[nH]4)CC3)on2)cc1,-3.15,-2.7,-3.14,8.25,-1.54,-0.952,17.2,42.5,0.529,7.32,-3.02
CCc1nc(CN(C(C)=O)C2CCN(CCc3cnn(C)c3)C2)no1 (configuration not stated),-2.36,27.9,-1.95,-9.07,-0.85,3.04,0.901,22.4,-19.2,16.5,-7.18
O=C(NCCN1CCOCC1)NCc1ncc(-c2ccccc2)o1,-2.93,2.67,-6.01,8.92,7.3,0,16.6,19.1,7.1,13.6,-0.412
